# Results reported in the supplement of paper PMC4466140.
# Key:
# Experiment in all cases: SPOT peptide array binding signal intensity (averaged, normalized) (arbitrary units (background-subtracted, floor 0; scale differs between SH3 domains)); higher = stronger binding of the SH3 domain to the peptide
# SpBzz1-D2 = target: SpBzz1-D2
# In short: (§1)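 Spot intensities were captured after detection with anti-GST antibody, an HRP-linked anti-mouse secondary and luminol, and quantified with Genespotter. The probes were GST-fused SH3 domains from four yeast species, produced in E. coli BL21(DE3), purified on glutathione Sepharose and incubated at 10 μg/ml overnight at 4°C on cellulose-bound synthetic 15-mer peptides with cysteines replaced by serines. Binding signal is the normalized, background-subtracted spot intensity averaged over replicates, and its arbitrary units differ between domains.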
# SpCyk3 = target: SpCyk3
# In short: as §1
# SpHof1 = target: SpHof1
# In short: as §1
# SpHof1-2 = target: SpHof1-2
# In short: as §1
# SpHof1-3 = target: SpHof1-3
# In short: as §1
# SpHse1 = target: SpHse1
# In short: as §1
# SpLsb1 = target: SpLsb1
# In short: as §1
# SpLsb4 = target: SpLsb4
# In short: as §1
# SpMyo1 = target: SpMyo1
# In short: as §1
# SpNbp2 = target: SpNbp2
# In short: as §1
# SpPex13 = target: SpPex13
# In short: as §1
# SpRvs167 = target: SpRvs167
# In short: as §1
# SpSla1-D1-D2 = target: SpSla1-D1-D2
# In short: as §1
# SpSla1-D3 = target: SpSla1-D3
# In short: as §1
# AgAbp1 = target: AgAbp1
# In short: as §1
# AgBbc1 = target: AgBbc1
# In short: as §1
# AgBem1-D1 = target: AgBem1-D1
# In short: as §1
# AgBzz1-D1 = target: AgBzz1-D1
# In short: as §1
# AgBzz1-D2 = target: AgBzz1-D2
# In short: as §1
# AgCyk3 = target: AgCyk3
# In short: as §1
# AgFus1 = target: AgFus1
# In short: as §1
# AgHof1 = target: AgHof1
# In short: as §1
# AgHse1 = target: AgHse1
# In short: as §1
# AgLsb1 = target: AgLsb1
# In short: as §1
# AgLsb4 = target: AgLsb4
# In short: as §1
# AgMyo5 = target: AgMyo5
# In short: as §1
# AgNbp2 = target: AgNbp2
# In short: as §1
# AgRvs167 = target: AgRvs167
# In short: as §1
# AgSho1 = target: AgSho1
# In short: as §1
# AgSla1-D1-D2 = target: AgSla1-D1-D2
# In short: as §1
# AgSla1-D3 = target: AgSla1-D3
# In short: as §1
# CaAbp1-D1 = target: CaAbp1-D1
# In short: as §1
# CaAbp1-D2 = target: CaAbp1-D2
# In short: as §1
# CaBbc1 = target: CaBbc1
# In short: as §1
# CaBem1-D1 = target: CaBem1-D1
# In short: as §1
# CaBzz1-D1 = target: CaBzz1-D1
# In short: as §1
# CaBzz1-D2 = target: CaBzz1-D2
# In short: as §1
# CaCyk3 = target: CaCyk3
# In short: as §1
# CaFus1 = target: CaFus1
# In short: as §1
# CaHof1 = target: CaHof1
# In short: as §1
# CaHse1 = target: CaHse1
# In short: as §1
# CaLsb1 = target: CaLsb1
# In short: as §1
# CaLsb4 = target: CaLsb4
# In short: as §1
# CaMyo5 = target: CaMyo5
# In short: as §1
# CaNbp2 = target: CaNbp2
# In short: as §1
# CaRvs167 = target: CaRvs167
# In short: as §1
# CaRvs167-3 = target: CaRvs167-3
# In short: as §1
# CaSho1 = target: CaSho1
# In short: as §1
# CaSla1-D1-D2 = target: CaSla1-D1-D2
# In short: as §1
# CaSla1-D3 = target: CaSla1-D3
# In short: as §1
# ScAbp1 = target: ScAbp1
# In short: as §1
# ScBbc1 = target: ScBbc1
# In short: as §1
# ScBem1-D1 = target: ScBem1-D1
# In short: as §1
# ScBzz1-D1 = target: ScBzz1-D1
# In short: as §1
# ScBzz1-D2 = target: ScBzz1-D2
# In short: as §1
# ScCyk3 = target: ScCyk3
# In short: as §1
# ScFus1 = target: ScFus1
# In short: as §1
# ScHof1 = target: ScHof1
# In short: as §1
# ScHse1 = target: ScHse1
# In short: as §1
# ScLsb1 = target: ScLsb1
# In short: as §1
# ScLsb2 = target: ScLsb2
# In short: as §1
# ScLsb3 = target: ScLsb3
# In short: as §1
# ScLsb4 = target: ScLsb4
# In short: as §1
# ScMyo3 = target: ScMyo3
# In short: as §1
# ScMyo5 = target: ScMyo5
# In short: as §1
# ScNbp2 = target: ScNbp2
# In short: as §1
# ScPex13 = target: ScPex13
# In short: as §1
# ScRvs167 = target: ScRvs167
# In short: as §1
# ScSho1 = target: ScSho1
# In short: as §1
# ScSla1-D1-D2 = target: ScSla1-D1-D2
# In short: as §1
# ScSla1-D3 = target: ScSla1-D3
# In short: as §1
# SpAbp1-D1 = target: SpAbp1-D1
# In short: as §1
# SpBbc1 = target: SpBbc1
# In short: as §1
# SpBzz1-D1 = target: SpBzz1-D1
# In short: as §1
binder,measurement,setting,value
RKRAPTPPAPSRSEK,SPOT peptide array binding signal intensity,SpBzz1-D2,157
same,SPOT peptide array binding signal intensity,SpCyk3,≤ 0
same,SPOT peptide array binding signal intensity,SpHof1,140
same,SPOT peptide array binding signal intensity,SpHof1-2,5.75
same,SPOT peptide array binding signal intensity,SpHof1-3,486
same,SPOT peptide array binding signal intensity,SpHse1,123
same,SPOT peptide array binding signal intensity,SpLsb1,39.2
same,SPOT peptide array binding signal intensity,SpLsb4,1110
same,SPOT peptide array binding signal intensity,SpMyo1,4.5
same,SPOT peptide array binding signal intensity,SpNbp2,67.5
same,SPOT peptide array binding signal intensity,SpPex13,≤ 0
same,SPOT peptide array binding signal intensity,SpRvs167,450
same,SPOT peptide array binding signal intensity,SpSla1-D1-D2,199
same,SPOT peptide array binding signal intensity,SpSla1-D3,≤ 0
TSFKGRPKPPKTLKH,SPOT peptide array binding signal intensity,AgAbp1,590
same,SPOT peptide array binding signal intensity,AgBbc1,17.8
same,SPOT peptide array binding signal intensity,AgBem1-D1,≤ 0
same,SPOT peptide array binding signal intensity,AgBzz1-D1,≤ 0
same,SPOT peptide array binding signal intensity,AgBzz1-D2,28
same,SPOT peptide array binding signal intensity,AgCyk3,≤ 0
same,SPOT peptide array binding signal intensity,AgFus1,3
same,SPOT peptide array binding signal intensity,AgHof1,22.5
same,SPOT peptide array binding signal intensity,AgHse1,65.5
same,SPOT peptide array binding signal intensity,AgLsb1,≤ 0
same,SPOT peptide array binding signal intensity,AgLsb4,20
same,SPOT peptide array binding signal intensity,AgMyo5,1.5
same,SPOT peptide array binding signal intensity,AgNbp2,≤ 0
same,SPOT peptide array binding signal intensity,AgRvs167,2
same,SPOT peptide array binding signal intensity,AgSho1,≤ 0
same,SPOT peptide array binding signal intensity,AgSla1-D1-D2,71
same,SPOT peptide array binding signal intensity,AgSla1-D3,5.5
same,SPOT peptide array binding signal intensity,CaAbp1-D1,1460
same,SPOT peptide array binding signal intensity,CaAbp1-D2,1380
same,SPOT peptide array binding signal intensity,CaBbc1,43.5
same,SPOT peptide array binding signal intensity,CaBem1-D1,≤ 0
same,SPOT peptide array binding signal intensity,CaBzz1-D1,80.5
same,SPOT peptide array binding signal intensity,CaBzz1-D2,67.8
same,SPOT peptide array binding signal intensity,CaCyk3,3
same,SPOT peptide array binding signal intensity,CaFus1,44.5
same,SPOT peptide array binding signal intensity,CaHof1,2.75
same,SPOT peptide array binding signal intensity,CaHse1,2.75
same,SPOT peptide array binding signal intensity,CaLsb1,≤ 0
same,SPOT peptide array binding signal intensity,CaLsb4,≤ 0
same,SPOT peptide array binding signal intensity,CaMyo5,2.5
SGVRLPAPPPPPRRG,SPOT peptide array binding signal intensity,AgAbp1,606
same,SPOT peptide array binding signal intensity,AgBbc1,1230
same,SPOT peptide array binding signal intensity,AgBem1-D1,36
same,SPOT peptide array binding signal intensity,AgBzz1-D1,404
same,SPOT peptide array binding signal intensity,AgBzz1-D2,140
same,SPOT peptide array binding signal intensity,AgCyk3,2
same,SPOT peptide array binding signal intensity,AgFus1,21
same,SPOT peptide array binding signal intensity,AgHof1,472
same,SPOT peptide array binding signal intensity,AgHse1,24.5
same,SPOT peptide array binding signal intensity,AgLsb1,699
same,SPOT peptide array binding signal intensity,AgLsb4,1040
same,SPOT peptide array binding signal intensity,AgMyo5,579
same,SPOT peptide array binding signal intensity,AgNbp2,1250
same,SPOT peptide array binding signal intensity,AgRvs167,1310
same,SPOT peptide array binding signal intensity,AgSho1,36
same,SPOT peptide array binding signal intensity,AgSla1-D1-D2,38
same,SPOT peptide array binding signal intensity,AgSla1-D3,61
same,SPOT peptide array binding signal intensity,CaAbp1-D1,1510
same,SPOT peptide array binding signal intensity,CaAbp1-D2,1030
same,SPOT peptide array binding signal intensity,CaBbc1,1050
same,SPOT peptide array binding signal intensity,CaBem1-D1,544
same,SPOT peptide array binding signal intensity,CaBzz1-D1,3080
same,SPOT peptide array binding signal intensity,CaBzz1-D2,1360
same,SPOT peptide array binding signal intensity,CaCyk3,44
same,SPOT peptide array binding signal intensity,CaFus1,74
same,SPOT peptide array binding signal intensity,CaHof1,114
same,SPOT peptide array binding signal intensity,CaHse1,20
same,SPOT peptide array binding signal intensity,CaLsb1,0.5
same,SPOT peptide array binding signal intensity,CaLsb4,1890
same,SPOT peptide array binding signal intensity,CaMyo5,42
same,SPOT peptide array binding signal intensity,CaNbp2,216
same,SPOT peptide array binding signal intensity,CaRvs167,1350
same,SPOT peptide array binding signal intensity,CaRvs167-3,10.2
same,SPOT peptide array binding signal intensity,CaSho1,34
same,SPOT peptide array binding signal intensity,CaSla1-D1-D2,3580
same,SPOT peptide array binding signal intensity,CaSla1-D3,77.2
same,SPOT peptide array binding signal intensity,ScAbp1,452
same,SPOT peptide array binding signal intensity,ScBbc1,267
same,SPOT peptide array binding signal intensity,ScBem1-D1,≤ 0
same,SPOT peptide array binding signal intensity,ScBzz1-D1,257
same,SPOT peptide array binding signal intensity,ScBzz1-D2,36
same,SPOT peptide array binding signal intensity,ScCyk3,6.5
same,SPOT peptide array binding signal intensity,ScFus1,3.5
same,SPOT peptide array binding signal intensity,ScHof1,482
same,SPOT peptide array binding signal intensity,ScHse1,169
same,SPOT peptide array binding signal intensity,ScLsb1,438
same,SPOT peptide array binding signal intensity,ScLsb2,438
same,SPOT peptide array binding signal intensity,ScLsb3,2990
same,SPOT peptide array binding signal intensity,ScLsb4,2100
same,SPOT peptide array binding signal intensity,ScMyo3,1670
same,SPOT peptide array binding signal intensity,ScMyo5,864
same,SPOT peptide array binding signal intensity,ScNbp2,622
same,SPOT peptide array binding signal intensity,ScPex13,1050
same,SPOT peptide array binding signal intensity,ScRvs167,3210
same,SPOT peptide array binding signal intensity,ScSho1,1100
same,SPOT peptide array binding signal intensity,ScSla1-D1-D2,2820
same,SPOT peptide array binding signal intensity,ScSla1-D3,9
same,SPOT peptide array binding signal intensity,SpAbp1-D1,2280
same,SPOT peptide array binding signal intensity,SpBbc1,19.2
same,SPOT peptide array binding signal intensity,SpBzz1-D1,3360
same,SPOT peptide array binding signal intensity,SpBzz1-D2,1490
same,SPOT peptide array binding signal intensity,SpCyk3,17
same,SPOT peptide array binding signal intensity,SpHof1,248
same,SPOT peptide array binding signal intensity,SpHof1-2,231
same,SPOT peptide array binding signal intensity,SpHof1-3,1500
same,SPOT peptide array binding signal intensity,SpHse1,67.5
same,SPOT peptide array binding signal intensity,SpLsb1,870
same,SPOT peptide array binding signal intensity,SpLsb4,6010
same,SPOT peptide array binding signal intensity,SpMyo1,502
same,SPOT peptide array binding signal intensity,SpNbp2,26
same,SPOT peptide array binding signal intensity,SpPex13,35
same,SPOT peptide array binding signal intensity,SpRvs167,2550
same,SPOT peptide array binding signal intensity,SpSla1-D1-D2,993
same,SPOT peptide array binding signal intensity,SpSla1-D3,0.5
